Measured values: PubChem BioAssay AID624202 (National Center for Advancing Translational Sciences (NCATS), 2012)
The whole screen tested about 380,000 compounds, of which about 4,000 (1.1%) were called active. Another 3% or so got no clear call; they are omitted. Calls come from the whole dose curve; as a rule, active = well fitted activation curve with a large enough effect; inconclusive = small, poorly fitted or top-dose-only effect; inactive = no such curve, though single readings can be large or run the other way. The list comes from a sample in which actives are over-represented; it also holds similar structures and randomly drawn compounds.

test: qHTS Assay to Identify Small Molecule Activators of BRCA1 Expression; details: MCF7-BRCA1-FFLuc reporter, luminescence, 48 h; series mostly up to 46.1 µM; activation: at the top concentration; note: nearly all actives have a fitted effect of over 80% in size
How it was run: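 Cells: MCF7-BRCA1-FFLuc, 2000/well. Exposure: 48 h, 37 °C, 5% CO2. Read: luminescence, 15 min post-substrate. Controls: genistein 10 microM (maximal activation), DMSO (neutral).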
Potency is the fitted concentration of half-maximal effect.

activation, inactive:
CN(c1ccccc1)S(=O)(=O)c1ccc(C(=O)NCCc2ccccc2)cc1 95.3%
COc1ccc(CNc2nc(-c3ccc(Cl)cc3)nn2C(=O)c2ccccc2)cc1 0.489%
COc1cc(OC)c(/C=C/c2ccnc3ccccc23)c(OC)c1 -43.7%
Cc1ccccc1OCCSc1nc2ccc(NC(=O)c3ccco3)cc2s1 0%
Cc1cc(C(F)(F)F)nc(SCC(=O)Nc2nccs2)n1 0.479%
COc1cccc(C(O)c2nc(-c3ccc(C)c(C)c3)cs2)c1 (configuration not stated) 35.3%
C(=Nc1ccc(/C=C/c2ccnc3ccccc23)cc1)c1cc2c3c(c1)CCCN3CCC2 5.17%
Cc1ccccc1CCNC(=O)C1CCN(c2nc3ccccc3nc2C(F)(F)F)CC1 11%
CCOc1ccc(NC(=O)Cn2c(C)ccc(C#N)c2=O)cc1 0%
C/C(=N\NC(=O)c1cccnc1)c1ccc(-n2ccnc2)cc1 14.6%
COc1ccc(CNC(=O)c2cc3c(s2)-c2ccccc2OC3)cc1 18.4%
CS(=O)(=O)c1ccc(C(=O)NNC(=O)c2cccs2)cc1 1.26%
CN(C(=O)CSc1nc2ccc(NC(=O)COc3ccccc3)cc2s1)c1ccccc1 -4.92%
Cn1cccc1C(=O)Nc1nccs1 55%
Cc1cccc(NC(=O)COC(=O)c2ccccc2OCc2cccc(Br)c2)c1 0%
O=C(O)C1=C/C(=C/C=[N+]2c3cc(O)c(O[C@H]4OC(CO)[C@@H](O)[C@@H](O)[C@@H]4O)cc3C[C@@H]2C(=O)[O-])C[C@H](C(=O)O)N1 (some centres not stated) 7.03%
CCOC(=O)C1CCCN(CC(=O)Nc2cc(C)c3c(=O)oc4ccccc4c3n2)C1 (configuration not stated) 2.55%
CCn1cc(C(=O)N(C)Cc2ccccc2)c(=O)c2cc(S(=O)(=O)N3CCCCCC3)ccc21 -20.1%
Brc1nc2ncnc(NCc3ccco3)c2[nH]1 13.2%
CC(C)(C)C1CCC(NC(=O)c2cnn3c2NC(=C2CC2)C=C3C(F)F)CC1 (configuration not stated) -51.7%
COc1ccc(-c2nc(C)c(CCNC(=O)c3ccc(C(F)(F)F)cc3)s2)cc1OC 8.95%
CCS(=O)(=O)N1CCc2cc(C(=O)NCc3ccc(OC)cc3)ccc21 0%
CCS(=O)(=O)N1CCc2cc(C(=O)NCc3ccc(C)cc3)ccc21 0%
COc1ccc(Cn2c(C)c(C)c(C#N)c2NC(=O)Nc2ccc(F)cc2)cc1 0%
Cc1cccc(N2CCN(C(=O)c3cc4c(=O)oc5ccccc5c4s3)CC2C)c1 (configuration not stated) 1.26%
O=C(CN1CCCCCC1)Nc1ccc(Br)cc1[N+](=O)[O-] 17.5%
COc1ccc(CNc2nc(-c3ccccc3)nn2C(=O)c2ccccc2OC)cc1 65.4%
OC(c1ccccc1)(c1ccccc1)C1CCN(CCCOc2ccccc2)CC1 -6.13%
CC(C)(C)c1ccc(C(=O)C[n+]2cccc3cc(Cl)ccc32)cc1 -79%
CCOc1ccc(CNC(=O)c2ccc3c(c2)nnn3C2CCCC2)cc1 8.43%
COc1cc(C(=O)Nc2ccc(-n3c(C)nc4ccccc4c3=O)cc2)cc(OC)c1OC 4.37%
Cc1cccc(OCC(O)Cn2c(=N)n(CCN3CCOCC3)c3ccccc32)c1 (configuration not stated) -26.8%
Cc1cc(Cl)ccc1NC(=O)Cc1ccc(NC(=O)N2CCCCc3ccccc32)cc1 0%
COc1ccc(-c2cc(C(F)(F)F)n3nc(-c4ccccc4)cc3n2)cc1OC -55.7%
O=C(NCCN1CCCC(O)C1)c1cc(COc2c(F)cccc2F)on1 (configuration not stated) 5.2%
CC1=Nc2cc(C(=O)N3CCC(C)CC3)ccc2Sc2ccc(Cl)cc21 -35.4%
CCCN1CNC(=S)N(CCc2ccccc2)C1 7.02%
Cc1ccc(-c2nc(=N)sn2Cc2ccccc2)cc1 0%
COc1cccc(CNC(=O)C(NS(=O)(=O)c2ccc3nc(C)sc3c2)C(C)C)c1 (configuration not stated) 11.8%
CCCCCCCNc1ccc(/C=C/c2ccnc3ccccc23)cc1 -60.9%
CN(C)/C=C/C(=O)c1cnc2sccn2c1=O -21.1%
O=C(Nc1ccc(F)cc1F)c1ccc2c(=O)n3c(nc2c1)CCCCC3 4.14%
OC(COc1ccc2ccccc2c1)Cn1cncn1 (configuration not stated) 3.96%
CC(=O)c1ccc(Nc2nc(C(N)c3ccccc3)cs2)cc1 (configuration not stated) 18.7%
Brc1ccccc1C1N=C(c2ccccc2)NO1 (configuration not stated) 42.9%
Cc1c(C(=O)NCCCc2ccccc2)cccc1[N+](=O)[O-] -6.52%
O=C(NCCc1ccccc1)C1CC1 32.3%
Brc1cccc(-c2nnn3c2nc(NC2CCCCC2)c2ccccc23)c1 -3.57%
CCN=C1S/C(=C\c2cc(Br)ccc2OCC(=O)OCC)C(=O)N1CC -28.2%
COc1ccc(Cl)cc1C(=O)Nc1ccc(N(C)C(C)=O)cc1 -8.57%
O=C(Nc1cccc2cccnc12)C(F)(F)F 32.5%
COc1cc2nc(N3CCCN(C)CC3)nc(NC3CC3)c2cc1OC -1.84%
COc1ccc(S(=O)(=O)Nc2cccc3cccnc23)c(N)c1 -64.9%
O=C(NCc1ccccc1Cl)C1CCCO1 (configuration not stated) 11.4%

Potency, active:
Cc1ccc(NC(=O)Nc2ccccc2)c(Br)c1 1.58 µM
CC(=O)c1ccc(NC(=S)NC(=O)CC(C)C)cc1 7.94 µM
CSCCNC(=O)c1ccc2nc(Cc3ccccc3F)oc2c1 12.6 µM
O=[N+]([O-])c1cccc(/C=N/Nc2ncc(Br)cn2)c1 4.47 µM
Cc1nc(NC(=O)C2CCCCC2)sc1C 12.6 µM
COc1ccc(NCCc2ccccn2)cc1 12.6 µM
COc1ccc(Nc2ncnc3sc(C)cc23)cc1 8.91 µM
C/C(=N/NC(=O)c1ccc(NC(=O)c2ccc(F)cc2)cc1)c1ccccc1 12.6 µM
CCOC(OCC)c1ccc(/C=C\c2nccc(N)n2)cc1 3.16 µM
CC(=O)Nc1ccc(C=Cc2ccc([N+](=O)[O-])cc2)cc1 1.78 µM
CC(=O)Oc1ccc(C(=O)Nc2nccs2)cc1 11.2 µM
COc1ccc(-c2onc3ccc(C(C)=O)cc23)cc1 8.91 µM
CC(C)(C)OC(=O)NCCCCCC(=O)N/N=C/c1coc2ccccc2c1=O 11.2 µM
